Values joined by “and” are separate entries in the source; they are usually repeats but may differ in a detail not shown here. Identical values can stand only once. Results filed as inconclusive are left out. Active and inactive are the calls of the source. Calls follow the shape of the dose curve; as a rule, active = well fitted inhibition curve with a large enough effect; inconclusive = small, poorly fitted or top-dose-only effect, or another doubt; inactive = flat fitted curve, though single readings scatter.

The nature of the test: Confirmation Concentration-Response Assay for lipid storage modulators: for probe SAR round 2. As to conditions: Drosophila S3 cells, BODIPY lipid droplet fluorescence, 18-24 h; series mostly up to 46.1 µM. The source says: NIH Molecular Libraries Probe Production Centers Network [MLPCN] NIH Chemical Genomics Center [NCGC] MLPCN Grant: 1 R03 MH085686-01 Assay Submitter (PI): Beller, Mathias; Max-Planck-Institut fur Biophysikalische Chemie NCGC Assay Overview: Storing lipids as a reservoir for energy or the anabolism of elementary metabolites is a common feature of probably all cells and is conserved from bacteria to humans. The universal cellular lipid storage organelle is the so-called lipid storage droplet (LD). Although ubiquitous, LDs share a simple structure composed of a hydrophobic core that harbors the storage lipids, which is shielded by a droplet-specific phospholipid monolayer to which proteins are attached. The current model of LD biogenesis involves an incorporation of the lipid core into the membrane leaflets of the endoplasmic reticulum (ER) followed by a subsequent budding-like maturation of a LD, which ultimately pinches off. Once released, LD volume can increase by localized lipogenesis or fusion of existing droplets. Storage lipids are re-mobilized enzymatically by lipase activity. Lipase regulation in the adipocyte is heavily studied and involves multiple components including catecholamine signaling, the LD-associated proteins Perilipin and comparative gene identification-58 (CGI-58) and at least two lipases named hormone sensitive lipase (HSL) and adipocyte triglyceride lipase (ATGL). LD regulation outside of the adipocyte is poorly understood and only few components are known. However, there is an urgent need to learn more about ectopic fat depots as mislocalized storage of lipids, for example in the liver or muscle, is an eminent health problem associated with insulin resistance or the metabolic syndrome. We developed a laser-scanning cytometer assay to enable 1,536-well screening and combined the results of the small molecules screen with an RNAi database based on lipid storage.
We dispensed 4 uL of cells at 1.25 x 10^6 cells/mL into LoBase Aurora COC 1,536-well plates (black walled, clear bottom) with a bottle-valve solenoid-based dispenser (Aurora) to obtain 5,000 cells/well. Triacsin C (Sigma-Aldrich T-4540), an inhibitor of long-chain fatty acyl CoA synthetase that blocks synthesis of triglycerides, was used as a positive control for lipid under-storage. A total of 23 nL of compound solution of different concentrations were transferred to the assay plates using a Kalypsys pin tool equipped with a 1,536-pin array containing 10-nL slotted pins (FP1S10, 0.457-mm diameter, 50.8 mm long; V&P Scientific). One microliter of oleic acid (400 uM) was added, and the plate was lidded with stainless steel rubber gasket lined lids containing pinholes. After 18-24 h incubation at 24 degree Celsius and 95% humidity, 4 uL of the dyes BODIPY 493/503 (Molecular Probes) and the Cell Tracker Red CMTPX dye (Molecular Probes) were added to the wells to stain lipid droplets and enumerate cell number, respectively. Fluorescence was detected by excitation of the fluorophores with a 488-nm laser on an Acumen Explorer (TTP Lab Tech). The total intensity in channel 1 (500-530 nm) reflected lipid droplet accumulation. Cells were detected using channel 3 (575- 640 nm) with 5-um width and 100-um depth filters. The ratio of the total intensity in PMT channel 1 over total intensity of channel 3 was also calculated. Percent activity was computed relative to an internal control (100% inhibited lipid droplet deposition due to the presence of 20 uM Triacsin C), which was added to 32 wells/plate.
With `O=C(NC1CCCc2c1cnn2-c1ccc(F)cc1F)c1ccccc1` (stereo unspecified), the Potency is 25 nM (active). The value for `CCOC(=O)C1CCN(C(=O)C(C)(C)NC(=O)Nc2ccc(C(F)(F)F)cc2Cl)CC1` was 141 nM (active).

Regarding `CC(C)(NC(=O)Nc1ccccc1Cl)C(=O)N1CCC(C(=O)O)CC1`, the Potency result was “inactive”. Take `CC(C)(C)OC(=O)NCCOCCOCCOc1cccc(-n2ncc3c2CCCC3NC(=O)c2ccccn2)c1` (stereo unspecified): the Potency is 5.6 nM (active). The value for `O=C(NC1CCCc2c1cnn2-c1ccc(F)cc1F)c1ccccn1` (stereo unspecified) was 315 nM (active) and 6.3 nM (active). With `CCOC(=O)C1CCN(C(=O)C(C)(C)NC(=O)Nc2ccccc2Cl)CC1`, the Potency was 705 nM (active). In the case of `CCOC(=O)C1CCN(C(=O)C(C)(C)NC(=O)Nc2ccc3ccccc3c2)CC1`, the Potency was 4990 nM (active).

As for `CCN(CC)C(=O)C1CCN(C(=O)C(C)(C)NC(=O)Nc2ccccc2Cl)CC1`, the Potency is 15800 nM (active).

For the compound `CC(C)(C)OC(=O)NCCOCCOCCOc1ccc(-n2ncc3c2CCCC3NC(=O)c2ccccn2)cc1` (stereo unspecified), the Potency is 1.8 nM (active). In the case of `CCOC(=O)C1CCN(C(=O)C(C)(C)NC(=O)Nc2cccc(C(=O)OC)c2)CC1` it was 7050 nM (active); in that of `O=C(NC1CCCc2c1cnn2-c1ccc(F)cc1F)c1cccs1` (stereo unspecified), 6.3 nM (active); in that of `CCOC(=O)C1CCN(C(=O)C(C)(C)NC(=O)Nc2ccc(Oc3ccccc3)cc2)CC1`, 353 nM (active). The value for `CCOC(=O)C1CCN(C(=O)C(C)(C)NC(=O)Nc2cccc(-c3csc(C)n3)c2)CC1` was 25000 nM (active); that for `CCOC(=O)C1CCN(C(=O)C(C)(C)NC(=O)Nc2ccc(Cl)cc2Cl)CC1` was 445 nM (active). In the case of `CCOC(=O)C1CCN(C(=O)C(C)(C)NC(=O)Nc2cccc(OC)c2)CC1`, the Potency was 4450 nM (active). The value for `CC(C)(C)OC(=O)NCCOCCOCCOCCn1ncc2c1CCCC2NC(=O)c1ccccn1` (stereo unspecified) was 158 nM (active). For the compound `CCOC(=O)C1CCN(C(=O)C(C)(C)NC(=O)Nc2ccc(-c3ccccc3)cc2)CC1`, the Potency was 1410 nM (active). As to `O=C(NC1CCCc2c1cnn2-c1cccc(O)c1)c1ccccn1` (stereo unspecified), the Potency was 5 nM (active). In the case of `CCOC(=O)C1CCN(C(=O)C(C)(C)NC(=O)Nc2ccc3sccc3c2)CC1` it was 12500 nM (active); in that of `O=C(N[C@H]1CCCc2c1cnn2-c1ccc(F)cc1F)c1ccccn1`, 22300 nM (active); in that of `CCOC(=O)C1CCN(C(=O)C(C)(C)NC(=O)Nc2ccc(CN3CCOCC3)cc2)CC1`, “inactive”.

As to `CCOC(=O)C1CCN(C(=O)C(C)(C)NC(=O)Nc2ccc(N(C)C)cc2)CC1`, the Potency was 5600 nM (active). The value for `CCOC(=O)C1CCN(C(=O)C(C)(C)NC(=O)Nc2ccc3c(c2)CCC3)CC1` was 12500 nM (active); that for `CCNC(=O)C1CCN(C(=O)C(C)(C)NC(=O)Nc2ccccc2Cl)CC1` was 14100 nM (active); that for `COc1ccc(-n2ncc3c2CCCC3NC(=O)c2ccccn2)cc1` (stereo unspecified) was 1.6 nM (active). In the case of `COc1cccc(-n2ncc3c2CCCC3NC(=O)c2ccccn2)c1` (stereo unspecified), the Potency was 2.5 nM (active). As to `CCOC(=O)C1CCN(C(=O)C(C)(C)NC(=O)Nc2ccc(OC)c(Cl)c2)CC1`, the Potency was 7910 nM (active). In the case of `O=C(NC1CCCc2c1cnn2CCO)c1ccccn1` (stereo unspecified) it was 1580 nM (active).

For `CCOc1ccc(CCNC(=O)c2cc3sccc3n2Cc2cccc(C)c2)cc1OCC`, the Potency was 2.2 nM (active). In the case of `CCOC(=O)C1CCN(C(=O)C(C)(C)NC(=O)Nc2ccc(F)c(F)c2)CC1` it was 1990 nM (active); in that of `O=C(NC1CCCc2c1cnn2-c1ccc(O)cc1)c1ccccn1` (stereo unspecified), 0.7 nM (active).

These data come from PubChem BioAssay AID504432 (National Center for Advancing Translational Sciences (NCATS), 2011).
